Experimental data: PubChem BioAssay AID431 (Sanford-Burnham Center for Chemical Genomics, 2006)
Hit rate of the full screen: of about 63,000 compounds, about 1,100 (1.7%) were called active. Many of the other results were omitted from the sample, so actives are more common in it than they were. Potency and affinity values are given separately. A number with no mark means an inactive call.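 Rule for the calls: active = compounds whose percent cytotoxicity in the single-dose primary screen, scaled between solvent and toxic-drug controls, exceeds 50; inactive = the rest.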

Assay: cytotoxicity in KRAS-transformed pancreatic duct cells, primary screen, cell-based, fluorescence, HTS (AID 431);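 note: 0% = DMSO solvent wells and 100% = doxorubicin-treated wells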
Settings: HPDE-C7K KRASV12 cells, Alamar Blue viability, 48 h; at 10 µM; stronger effect = higher value
Work on `CCOC(=O)C1CCN(C(=O)c2oc3ccc(S(=O)(=O)N4CC(C)CC(C)C4)cc3c2C)CC1` (stereo not drawn) yielded a cytotoxicity of 5.5%. For `Cc1onc(-c2ccccc2)c1C(N)=O`, the cytotoxicity was 50.5% (active). Work on `O=C(CCC1CCCC1)c1c(O)c2ccccc2oc1=O` yielded a cytotoxicity of 18%. In the case of `CCCCOc1ccccc1C1CC(=O)NC2=C1C(=O)CCC2` (stereo not drawn), the cytotoxicity is reported as 60.3% (active). Compound `CCCn1nc(CC(=O)O)c2ccccc2c1=O` has a cytotoxicity of 0.6%. Work on `O=C(Cn1nnc(-c2ccc3c(c2)OCO3)n1)NCc1ccco1` yielded a cytotoxicity of -12.9%. In the case of `CCOC(=O)Cc1csc(NC(=O)CSc2ncnc3c2cnn3-c2ccccc2Cl)n1`, the cytotoxicity is reported as 50% (active). For `CCn1cc(C(=O)NCC2CCCO2)c(=O)c2cc(S(=O)(=O)N(C)C3CCCCC3)ccc21` (stereo not drawn), the cytotoxicity was 13.1%. Work on `CCOc1ccc(NC(=O)CSc2nnc(C)n2CCCOC)cc1` yielded a cytotoxicity of -3.5%. With `COc1ccc(-c2noc(COc3ccccc3OC)n2)cc1OC` the cytotoxicity was -10.5%. In the case of `O=S(=O)(Nc1cccc(-c2nc3cccnc3s2)c1)c1ccc2c(c1)OCCO2`, the cytotoxicity is reported as 50.4% (active). In the case of `O=C(c1ccc(F)cc1)C1CCN(CCn2c(=O)[nH]c3ccccc3c2=O)CC1`, the cytotoxicity is reported as 5.6%. Work on `Cn1c(CCCCCN)nc2ccccc21` yielded a cytotoxicity of -27.2%. With `Cc1cc(C(=O)N2CCN(c3ncccn3)CC2)c(C)o1` the cytotoxicity was 6.7%. Work on `CC(=O)Nc1ccc(C(=O)CSc2nnc(Cn3nnc4ccccc43)n2C)cc1` yielded a cytotoxicity of 3.6%. Work on `Nc1c(C(=O)NCC2CCCO2)c2nc3ccccc3nc2n1-c1ccccc1` (stereo not drawn) yielded a cytotoxicity of 10.6%. With `CCOc1ccc(N(CC(=O)NC2CCCC2)S(=O)(=O)c2c(C)noc2C)cc1` the cytotoxicity was 4.7%. `COC(=O)c1[nH]c2c(c1C)C(=O)CC(c1ccccc1)C2` (stereo not drawn) showed a cytotoxicity of 48.3%. Compound `O=C(Oc1cccc2c(OC(=O)N3CCOCC3)cccc12)N1CCOCC1` has a cytotoxicity of 6.1%. In the case of `CCc1ccc2[nH]c(=O)c(CN(CCO)C(=O)NCc3ccccc3)cc2c1`, the cytotoxicity is reported as -4.1%. Work on `O=C(NCN1C(=O)C2C3C=CC(C3)C2C1=O)Nc1nccs1` (stereo not drawn) yielded a cytotoxicity of -8.1%. With `CCc1nnc(NC(=O)CSc2nnc(-c3ccccc3O)n2-c2ccc(C)cc2)s1` the cytotoxicity was -7.5%. In the case of `CN1C(=O)NC(NC(=O)c2cccs2)(C(F)(F)F)C1=O` (stereo not drawn), the cytotoxicity is reported as -12.1%. With `O=C(Nc1nccs1)c1cc2sccc2n1Cc1ccc(F)cc1` the cytotoxicity was -3.4%. `OCCNc1ncnc2c1c(-c1ccccc1)c(-c1ccccc1)n2Cc1ccco1` showed a cytotoxicity of 21.6%. For `CC1=C(C#N)c2nc(N)c(C#N)c(C)c2/C1=C\c1ccccc1`, the cytotoxicity was 107% (active). `Cc1nc(-c2ccccc2)cc(=O)[nH]1` gave a cytotoxicity of 6.9%. Compound `COc1cc2nc(-c3ccccc3)nc(N3CCCC3)c2cc1OC` has a cytotoxicity of 27.3%. Compound `Cc1ccccc1NS(=O)(=O)c1ccc2[nH]cc(C(=O)NCCCN3CCOCC3)c(=O)c2c1` has a cytotoxicity of 3.9%. Work on `c1csc(-c2nn3c(C4COc5ccccc5O4)nnc3s2)c1` (stereo not drawn) yielded a cytotoxicity of -1.6%. For `O=S(=O)(Nc1cccc(-c2cn3ccsc3n2)c1)c1ccc(F)cc1`, the cytotoxicity was 42.2%. `O=C(CN(C1CCCCC1)S(=O)(=O)c1ccc(F)cc1)NC1CC1` showed a cytotoxicity of -2.7%. `Cc1ccc(O)c(C(=O)c2cnc3c(c2)CN(CCC(C)C)C(=O)N3)c1` gave a cytotoxicity of -6%. With `O=C(Nc1ccc2oc(-c3ccccc3F)nc2c1)c1ccc2c(c1)OCCO2` the cytotoxicity was 83.6% (active). For `COc1ccc(NS(=O)(=O)c2cc(C)ccc2C)cc1`, the cytotoxicity was 35.3%. For `Cc1cccc(NC(=O)CSc2n[nH]c(-c3ccncc3)n2)c1`, the cytotoxicity was -6.1%. With `Fc1cccc2sc(Nc3nnc(-c4ccco4)o3)nc12` the cytotoxicity was 29.2%. With `COC(=O)c1ccc(NC(=O)c2sc3nc(-c4ccccc4)cn3c2C)cc1` the cytotoxicity was -6.6%. With `Cc1c(C(=O)OCc2ccccc2)[nH]c2c1C(=O)CC(c1ccco1)C2` (stereo not drawn) the cytotoxicity was 68.1% (active). For `O=C(Nc1sc2c(c1C(=O)O)CCCCC2)c1ccco1`, the cytotoxicity was 3.9%. In the case of `CCOC(=O)C1CCN(c2nc3ccccc3nc2C(C#N)C(=O)OC(C)COC)CC1` (stereo not drawn), the cytotoxicity is reported as 6.6%. With `N#CC1=C2SCN(Cc3ccccc3)CN2C(=O)CC1c1cccs1` (stereo not drawn) the cytotoxicity was -0.4%. With `CC1(C)c2ssc(=S)c2-c2ccccc2N1C(=O)c1ccco1` the cytotoxicity was -6.9%. `O=C(Cn1c(=O)sc2ccccc21)Nc1ccccc1C(=O)O` gave a cytotoxicity of 18.1%. In the case of `COc1ccc(C2C(C#N)=C(N)Oc3cc(O)ccc32)cc1OC` (stereo not drawn), the cytotoxicity is reported as -2.6%. In the case of `O=C(Nc1ccc(-c2nc3ccccc3o2)cc1)c1ccc2c(c1)OCO2`, the cytotoxicity is reported as 2%. In the case of `c1coc(-c2nnc(SCc3cn4ccccc4n3)o2)c1`, the cytotoxicity is reported as -5.9%. `COc1ccc(C2/C(=C(/O)c3ccc(C)cc3)C(=O)C(=O)N2C)cc1` (stereo not drawn) gave a cytotoxicity of -6.1%. For `COc1cc(-c2c(C#N)c(N)nc3c2c(C)nn3-c2ccc(C)c(C)c2)cc(OC)c1OC`, the cytotoxicity was 57.8% (active). In the case of `O=C(Nc1cccc(NC(=O)N2CCN(c3ccccc3)CC2)c1)N1CCN(c2ccccc2)CC1`, the cytotoxicity is reported as 61.3% (active). In the case of `COc1ccc(-c2noc(CCC(N)=O)n2)cc1OC`, the cytotoxicity is reported as 7.2%. For `O=C(c1ccco1)N1CCN(C(=O)c2cc(-c3ccncc3)nc3ccc(Br)cc23)CC1`, the cytotoxicity was 1.3%. With `O=C(NC1CCCCC1)C(c1ccccc1F)N(Cc1ccco1)C(=O)Cn1nnc2ccccc21` (stereo not drawn) the cytotoxicity was 65.1% (active). Work on `Cc1nonc1NC(=O)Nc1cccnc1` yielded a cytotoxicity of 5.4%. With `CCOc1ccc(C(=O)N2CCN=C2SC)cc1OCC` the cytotoxicity was -3.5%. `C=CCOn1c(=O)c(=O)n(OCc2ccccc2)c2ccccc21` gave a cytotoxicity of -23.8%. Work on `CCOC(=O)c1[nH]c2c(c1C)C(=O)CC(c1ccc(OC)c(OC)c1)C2` (stereo not drawn) yielded a cytotoxicity of -13.1%. With `O=C(Nc1nc2c(s1)C(=O)CCC2)c1ccccc1` the cytotoxicity was -6.7%. Work on `COc1ccccc1NC(=O)CSc1nnc(-c2ccncc2)o1` yielded a cytotoxicity of -3.6%. `Cc1ccc2c(COC(=O)c3cnc(C)cn3)cc(=O)oc2c1` gave a cytotoxicity of 4.8%. With `OC(COc1ccc(Cl)cc1)CN1C2=NCCCN2c2ccccc21` (stereo not drawn) the cytotoxicity was 6.4%. For `Cc1cc(Nc2ccc(Br)cc2F)n2nc(C)nc2n1`, the cytotoxicity was 3.9%. For `COCC(=O)n1nc(-c2ccccc2)nc1NCc1ccc(F)cc1`, the cytotoxicity was -6%. In the case of `O=S(=O)(Nc1ncnc2sc3c(c12)CCC3)c1ccc(Cl)s1`, the cytotoxicity is reported as 50.7% (active). With `O=C1c2ccccc2NC(c2ccccc2)N1Cc1ccco1` (stereo not drawn) the cytotoxicity was -5.8%. Compound `CC(=O)Nc1ccc(-c2cn3ccsc3n2)cc1` has a cytotoxicity of 6.9%. Compound `COc1ccc(-c2csc3ncnc(NCCN4CCOCC4)c23)cc1` has a cytotoxicity of 25.8%. For `COc1cc(-c2nnc3sc(-c4cccs4)nn23)cc(OC)c1OC`, the cytotoxicity was 62.9% (active). Work on `O=C(NCc1ccco1)c1cc(-c2ccncc2)nc2ccccc12` yielded a cytotoxicity of -8.1%. In the case of `COc1ccccc1N1CCN(C(=O)CCCCn2c(=O)[nH]c3ccsc3c2=O)CC1`, the cytotoxicity is reported as 1.8%. In the case of `Cc1c(C(=O)OCC2CCCO2)[nH]c2c1C(=O)CC(c1ccco1)C2` (stereo not drawn), the cytotoxicity is reported as 53.3% (active). Compound `Cn1c(-c2ccc(F)cc2)cnc1SCC(=O)N1CCCCC1` has a cytotoxicity of -5.4%. In the case of `O=C(COC(=O)c1c2c(nc3ccccc13)CCCC2)Nc1ccc2c(c1)OCO2`, the cytotoxicity is reported as 53.6% (active). `CCOC(=O)c1c(-c2ccsc2)csc1N` showed a cytotoxicity of -5.8%. With `O=C(Nc1ccc(C(F)(F)F)cc1Cl)c1ccc(Cn2cc(Br)cn2)o1` the cytotoxicity was 124% (active). In the case of `Cc1ccc(NC(=O)c2oc3ccccc3c2NC(=O)c2ccc3c(c2)OCO3)cc1`, the cytotoxicity is reported as -7.7%. `CCOc1cc(-c2nc(-c3ccc(C)nc3OC)no2)cc(OCC)c1OCC` gave a cytotoxicity of -15%. With `N#Cc1c(NC(=O)CSc2nnnn2C2CCCC2)sc2c1CCCC2` the cytotoxicity was 50.4% (active). Compound `COc1ccc(-c2cc(-c3c(O)c(OC)c4occc4c3OC)[nH]n2)cc1OC` has a cytotoxicity of 36.2%. In the case of `COc1ccc(N(CC(=O)N2CCc3ccccc32)S(=O)(=O)c2c(C)noc2C)cc1`, the cytotoxicity is reported as 2%. With `COc1ccc(OC)c(S(=O)(=O)N(C)CC(=O)N2CCN(c3cccc(Cl)c3)CC2)c1` the cytotoxicity was -14.2%. For `O=C(CSc1nnc(CCc2nc3ccccc3[nH]2)n1-c1ccccc1)NCc1ccco1`, the cytotoxicity was -22.8%. `CC1CN(S(=O)(=O)c2ccc(C(=O)Nc3nnc(-c4ccc5c(c4)CCCC5)o3)cc2)CC(C)O1` (stereo not drawn) gave a cytotoxicity of 33.7%. In the case of `CCOc1cccc2cc(-c3nnc(-c4ccccc4)o3)c(=O)oc12`, the cytotoxicity is reported as -3.1%. `Nc1nc(-c2ccccc2)cc(C(F)(F)F)n1` gave a cytotoxicity of -1.4%. `COc1ccc(-c2cc(=O)[nH]c(NCc3ccccc3)n2)cc1` showed a cytotoxicity of 7.1%. For `COc1cccc(-c2nc(-c3ccc(NC(=O)c4cccnc4)cc3)no2)c1`, the cytotoxicity was 44.3%. In the case of `CCOC(=O)c1ccc(N=c2sc(C(=O)OC)cc(=O)n2Cc2ccco2)cc1`, the cytotoxicity is reported as 119% (active). In the case of `Cc1ccc(-c2nc3cccnc3o2)cc1NC(=O)COc1ccc(Cl)cc1C`, the cytotoxicity is reported as 0.4%. Compound `COc1cc(Cl)c(S(=O)(=O)n2cnc(C)c2)cc1Cl` has a cytotoxicity of 4.1%. Work on `C=CCn1c(N)c(C(=O)NCc2ccco2)sc1=S` yielded a cytotoxicity of 7.1%. `Clc1ccc(OCCn2ccnc2)c(Cl)c1` gave a cytotoxicity of -10.5%. For `Cc1ccc2oc(-c3ccc(NC(=O)c4cccnc4)cc3)nc2c1`, the cytotoxicity was 56.9% (active). Compound `O=S(=O)(NCc1ccccc1)c1cccc2nonc12` has a cytotoxicity of 4.4%. `CC(=O)Oc1ccc(N(C(C)=O)S(=O)(=O)c2cccs2)cc1` showed a cytotoxicity of 8.2%. In the case of `O=C(NCc1ccoc1)c1ccc(NC(=O)c2ccccc2Cl)cc1`, the cytotoxicity is reported as -12.8%. With `CCCNc1nc2c(c(=O)[nH]c(=O)n2C)n1Cc1ccc(F)cc1` the cytotoxicity was 8.2%. For `COC(=O)Cc1cc(=O)n(-c2nc3ccccc3[nH]2)[nH]1`, the cytotoxicity was 4.2%.
